About 79,000 compounds went through this panel and 15% of them were active in at least one assay; those are over-represented in the sample as a whole. No stated cut-off is given here; in the data, active means growth inhibition above about 70%; inactive means the rest.
Tests used:
[1] = NCI Yeast Anticancer Drug Screen. Data for the rad50 strain (AID 155);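 further: 0% = growth of vehicle-only cultures of the same strain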; details: S. cerevisiae rad50 strain growth inhibition; at 50.0 µM; active compounds read high
In short: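 Cells are treated with compound, grown, and their growth is then scored against vehicle-only cultures of the same repair-deficient yeast strain.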

[2] = NCI Yeast Anticancer Drug Screen. Data for the mec2-1 strain (AID 157); details: S. cerevisiae mec2-1 strain, at 50.0 µM, active compounds read high
In short: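 Using mec2-1 yeast: add compound, measure growth, express inhibition versus vehicle-treated cultures.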

[3] = NCI Yeast Anticancer Drug Screen. Data for the sgs1 mgt1 strain (AID 161);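 further: 0% = growth of cultures given vehicle only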; details: S. cerevisiae sgs1 mgt1 strain, at 50.0 µM, active compounds read high
In short: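 Percent growth inhibition was derived by comparing compound-exposed mutant yeast with vehicle-exposed cultures. The strain carries alterations in DNA damage repair.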

[4] = NCI Yeast Anticancer Drug Screen. Data for the cln2 rad14 strain (AID 165);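 further: 0% = growth equal to vehicle treated cultures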; details: S. cerevisiae cln2 rad14 strain, at 50.0 µM, active compounds read high
In short: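 Yeast strain cln2 rad14, bearing defects in cell cycle control and DNA repair, serves as the test system; values reflect growth inhibition compared with vehicle.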

[5] = NCI Yeast Anticancer Drug Screen. Data for the bub3 strain (AID 167); details: S. cerevisiae bub3 mutant strain, at 50.0 µM, active compounds read high
In short: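 Part of a panel of yeast mutants defective in DNA damage repair or cell cycle regulation. Each strain is grown with compound, and inhibition is calculated relative to solvent-treated cultures.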

[6] = NCI Yeast Anticancer Drug Screen. Data for the mlh1 rad18 strain (AID 175); details: S. cerevisiae mlh1 rad18 strain growth inhibition; at 50.0 µM; active compounds read high
In short: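 Steps: expose repair-defective yeast to compound; measure growth; express inhibition against vehicle-treated controls.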

Measured: growth inhibition

COc1ccc(S(=O)(=O)O)cc1NS(=O)(=O)c1ccc(C)cc1
inactive: [1] -1.05% | [2] 18.9% | [3] 15.9% | [4] -12.2% | [5] 0.05% | [6] -2.1%

O=C(NCCc1ccccc1Br)c1ccccc1
inactive: [1] 8.25% | [2] -26.6% | [3] -5.95% | [4] 18.8% | [5] 28.7% | [6] -6.35%

CC(Cc1ccco1)(C(=O)O)C(=O)O
inactive: [1] 11.8% | [2] 16.3% | [3] -14.8% | [4] -1.3% | [5] -11.8% | [6] -11.6%

C/C(CC(O)(C(F)(F)Cl)C(F)(F)Cl)=N\NC(N)=S
inactive: [1] 29.9% | [2] -3.05% | [3] 0.1% | [4] 20.1% | [5] -0.55% | [6] 25.2%

CCn1c(C)nc([N+](=O)[O-])c1Sc1ncn[nH]1
inactive: [1] 10.2% | [2] -10.3% | [3] 11.2% | [4] 5.1% | [5] -7.05% | [6] -59.7%

O=C(/C=C/c1ccc(O)cc1)NCCc1c[nH]c2ccc(O)cc12
inactive: [1] 0.75% | [2] -10% | [3] 10% | [4] 8.35% | [5] -3.7% | [6] 7.75%

Cn1cc(/C=C/C(=O)c2ccccc2[N+](=O)[O-])c2ccccc21
inactive: [1] 7.8% | [2] 12.9% | [3] 2.6% | [4] 18.1% | [5] 0.6% | [6] 2.85%

Cc1ccccc1N(CCC#N)C1=NN(C(=O)CC(=O)Nc2ccccc2)C(c2ccccc2)C1 (stereo unspecified)
inactive: [1] 3% | [2] 1% | [3] 12.1% | [4] 11.7% | [5] 0.85% | [6] -7.2%

Cc1ccc(S(=O)(=O)Nc2ccc(C(=O)NC(CCC(=O)O)C(=O)O)cc2)cc1 (stereo unspecified)
inactive: [1] 3.3% | [2] 2.95% | [3] -8.05% | [4] -2.45% | [5] -1.5% | [6] 13.7%

C=C(C(=O)O)C1CC[C@@]2(C)CC(O)CC(=C)C2C1 (stereo partly specified)
inactive: [1] 16.4% | [2] -0.95% | [3] -8.1% | [4] 5.3% | [5] -2.9% | [6] 14.7%

Cc1ccc(-n2cc(/C(N)=N/O)c3ccccc3c2=O)cc1
inactive: [1] -29.8% | [2] -32.4% | [3] -32.8% | [4] -28.6% | [5] -22.8% | [6] -32.5%

N#Cc1c(C#N)c(-c2ccccc2)n(-c2ccccc2)c1N
inactive: [1] 10.7% | [2] 12% | [3] -29.7% | [4] -12.8% | [5] -11.2% | [6] -22.1%

O=C(O)c1cccc2cnccc12
inactive: [1] -40.6% | [2] -17.6% | [3] -26.9% | [4] 1.3% | [5] -13.3% | [6] -8.7%

c1ccc(C[n+]2cccc3ccccc32)cc1
inactive: [1] 1.75% | [2] -29.6% | [3] -7.1% | [4] 6.25% | [5] -1.95% | [6] -12.2%

[Mn+2].[Mn+2].c1ccc2c(c1)-c1nc-2nc2[n-]c(nc3nc(nc4[n-]c(n1)c1ccccc41)-c1ccccc1-3)c1cc3c4nc5nc(nc6[n-]c(nc7nc(nc([n-]4)c3cc21)-c1ccccc1-7)c1ccccc61)-c1ccccc1-5
inactive: [1] 15.4% | [2] -0.9% | [3] -8.75% | [4] -21.2% | [5] 0.4% | [6] 21.8%

O=C1C(=O)N(C2CCCCC2)C(=S)N1C1CCCCC1
inactive: [1] -31.9% | [2] -30.1% | [3] -62.1% | [4] -2.5% | [5] -5.2% | [6] 12.3%

O=C(NCCCCCCNC(=O)NCc1ccco1)NCc1ccco1
inactive: [1] -22.7% | [2] -28.2% | [3] -28.1% | [4] -15.7% | [5] 0.05% | [6] -19.9%

CN1C(=O)N(C)C2=NC(=O)N(C)C2(C(Cl)(Cl)Cl)C1=O (stereo unspecified)
inactive: [1] 45.3% | [2] 32.2% | [3] 47.4% | [4] 24.6% | [5] 21.6% | [6] 58%

NC(=S)c1ccccc1N=Cc1cccs1
inactive: [1] 26.8% | [2] 16.1% | [3] 14.2% | [4] -7.7% | [5] 53.6% | [6] 41.5%

Cc1cccc(NC(=O)/C(=N\NC(C)(C)C)C2NC(=S)NC2=O)c1C (stereo unspecified)
inactive: [1] -2.25% | [2] -29.8% | [3] -38.5% | [4] -6.6% | [5] -16.4% | [6] -39.1%

O=C(COc1c(Cl)c(Cl)c(Cl)c(Cl)c1Cl)Nc1cccc(Cl)c1
inactive: [1] 18.9% | [2] 2% | [3] 5.25% | [4] 15.2% | [5] 21.3% | [6] 22.8%

Cc1cn(C2CC(O)C(COC(=O)C(C)(C)C)O2)c(=O)[nH]c1=O (stereo unspecified)
inactive: [1] 16.9% | [2] -0.35% | [3] 3.85% | [4] -0.1% | [5] -18.5% | [6] -47.5%

COC1CC(NC(=O)c2ccccc2)C(O)C(C)O1 (stereo unspecified)
inactive: [1] 8.65% | [2] 18.3% | [3] 11.6% | [4] 10.6% | [5] 0.8% | [6] 8.5%

Cc1ccccc1NP1(Nc2ccccc2C)=NP(Nc2ccccc2C)(Nc2ccccc2C)=NP(Nc2ccccc2C)(Nc2ccccc2C)=NP(Nc2ccccc2C)(Nc2ccccc2C)=N1
inactive: [1] 0.8% | [2] -0.9% | [3] 23.6% | [4] -5.3% | [5] -6.95% | [6] -9.7%

CC(C)(CO)NC(=O)c1cccs1
inactive: [1] 14.8% | [2] 5.15% | [3] 1.45% | [4] 12.7% | [5] -4.35% | [6] -20%

CCCc1cc(C(=O)N/N=C/c2ccc([N+](=O)[O-])cc2)c2ccccc2n1
inactive: [1] -28.3% | [2] -3.2% | [3] 0.1% | [4] -40.5% | [5] 9.5% | [6] -2.8%

C[C@@H](C1CCC2C3C(=CC(=O)[C@@]21C)[C@H](C)[C@]1(CCC(=O)O1)C1OC31)[C@H]1C[C@]2(C)O[C@@](C)(O1)OC2(C)C (stereo partly specified)
inactive: [1] -11.2% | [2] -0.9% | [3] -25.9% | [4] -4.85% | [5] -14.2% | [6] 9.15%

CCNC(=O)C1Cc2ccccc2N(CC)C1 (stereo unspecified)
inactive: [1] -13.4% | [2] -6.65% | [3] -0.75% | [4] -12.2% | [5] -1.9% | [6] 2.75%

CN(C)c1ccc(SC2OC(CO)C(O)C(O)C2O)cc1 (stereo unspecified)
inactive: [1] -12.8% | [2] -5.25% | [3] -7.3% | [4] -54.5% | [5] 3.7% | [6] -10%

N#CCc1cn(-c2ccccc2)nn1
inactive: [1] -7.85% | [2] 8.3% | [3] -9.5% | [4] 5.45% | [5] 0.45% | [6] -25.2%

O=C(O)c1cscn1.O=C(O)c1cscn1.[I][Pt][I]
inactive: [1] 5.75% | [2] 3.55% | [3] 13.9% | [4] -17.1% | [5] 0.9% | [6] 48%

CCCCC(CC)COC(=O)CCl (stereo unspecified)
inactive: [1] 21.1% | [2] 10.7% | [3] 8.3% | [4] -14.8% | [5] -1.6% | [6] 21.8%

O=C1NC(=O)C(Cc2ccco2)N1 (stereo unspecified)
inactive: [1] 10.8% | [2] 6.7% | [3] -7.85% | [4] -20.6% | [5] -35.5% | [6] -5.2%

CNCC(SC)c1ccc(O)c(O)c1 (stereo unspecified)
inactive: [1] -9.8% | [2] -14.8% | [3] -20.4% | [4] -15.7% | [5] -31% | [6] -2.6%

CCCCCCCCCCCCCCCCNC(=O)C(C)O (stereo unspecified)
inactive: [1] 23.9% | [2] 3.2% | [3] 17.2% | [4] -13.9% | [5] 7.7% | [6] 30.4%

O=C(CCc1ccc(O)c(O)c1)NCCc1cc(O)cc(O)c1
inactive: [1] 23.1% | [2] -23.9% | [3] -26.8% | [4] -4.95% | [5] -42.5% | [6] -52.5%

FC(F)(F)C(Cl)=C(Cl)Cl
inactive: [1] -1.8% | [2] -38.5% | [3] 14.5% | [4] 20.1% | [5] -13.7% | [6] -1.75%

CCCCCOC(=O)c1cccc(C)c1
inactive: [1] 3.7% | [2] 10.5% | [3] -5.2% | [4] -4.7% | [5] -1.65% | [6] 2.5%

CCCCOC(=O)/C=C\C(=O)NC(=O)NC(C)(C)C
inactive: [1] -7.55% | [2] 1.2% | [3] -4.3% | [4] -33.1% | [5] 5.05% | [6] 3.15%

COC(=O)C(=O)C(C(=O)C(=O)Nc1ccc(C)cc1C)c1nc2ccc(Cl)cc2[nH]c1=O (stereo unspecified)
inactive: [1] 4.35% | [2] -21.6% | [3] 9.2% | [4] -23.6% | [5] -22.4% | [6] 7.45%

CCOC(=O)C1CCC/C1=N/Nc1ccc([N+](=O)[O-])cc1[N+](=O)[O-] (stereo unspecified)
inactive: [1] -1% | [2] 10.6% | [3] 3.25% | [4] -21.9% | [5] -5.3% | [6] -4.75%

Source: PubChem BioAssay (NCI)
